# Source: publication PMC7862700, “An all-to-all approach to the identification of sequence-specific readers for epigenetic DNA modifications on cytosine”
# Experiments:
# Test in all cases: DAPPL (digital affinity profiling via proximity ligation, sequencing); 10 mM Tris-HCl pH 7.5, 50 mM NaCl, 1 mM DTT, 4% glycerol, room temperature, 30 min; GST-TFs on glutathione beads, 16-mer random dsDNA library, 0.1% formaldehyde crosslink after washing; high values mean tight binding
# FEV = molecular target: T1, FEV (Homo sapiens, UniProt Q99581 1-238); details: protein: recombinant; tags: N-terminal GST; dsDNA, one strand shown
# T1 sequence: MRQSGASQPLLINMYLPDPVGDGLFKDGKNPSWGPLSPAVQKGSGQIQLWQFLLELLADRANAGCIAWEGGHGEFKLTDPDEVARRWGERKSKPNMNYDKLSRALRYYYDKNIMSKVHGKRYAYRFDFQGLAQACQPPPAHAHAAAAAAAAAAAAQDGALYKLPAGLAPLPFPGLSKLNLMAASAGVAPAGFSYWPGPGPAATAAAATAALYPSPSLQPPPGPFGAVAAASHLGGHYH
# Summary of the method: (§1)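 After expression in yeast as GST fusions, human transcription factors were bound to glutathione beads, DNA-barcoded and mixed with a tag-only sample. The pools were incubated with 200 nmole of a 16-mer random double-stranded DNA library in Tris/NaCl/DTT/glycerol buffer (30 min, room temperature), washed and crosslinked with 0.1% formaldehyde. Proximity ligation with BsaI/T4 ligase ran for 1 h at 37 °C, before PCR amplification and sequencing on an Illumina NextSeq500. Binding signal is a hexamer's read frequency for a factor divided by its frequency for the tag-only sample.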
# ETV5 = ETV5 (Homo sapiens, UniProt P41161 1-510); details: protein: recombinant; tags: N-terminal GST; dsDNA, one strand shown
# Sequence of ETV5 (P41161 whole entry): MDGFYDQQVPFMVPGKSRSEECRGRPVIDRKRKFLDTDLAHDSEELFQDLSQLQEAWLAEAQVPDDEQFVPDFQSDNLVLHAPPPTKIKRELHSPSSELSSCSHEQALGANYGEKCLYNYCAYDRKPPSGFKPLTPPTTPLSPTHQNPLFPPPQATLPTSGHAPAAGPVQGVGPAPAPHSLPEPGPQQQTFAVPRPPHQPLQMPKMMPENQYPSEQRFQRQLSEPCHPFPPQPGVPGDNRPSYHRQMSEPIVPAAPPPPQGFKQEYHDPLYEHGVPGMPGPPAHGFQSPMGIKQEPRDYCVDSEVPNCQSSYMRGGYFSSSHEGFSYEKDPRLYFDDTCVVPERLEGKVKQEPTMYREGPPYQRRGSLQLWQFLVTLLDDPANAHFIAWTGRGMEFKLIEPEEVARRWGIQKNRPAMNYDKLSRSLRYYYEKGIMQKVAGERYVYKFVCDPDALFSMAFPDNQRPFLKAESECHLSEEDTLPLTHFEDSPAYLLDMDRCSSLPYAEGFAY
# Summary of the method: as §1
# HSF1 = HSF1 (Homo sapiens, UniProt Q00613 1-529); details: protein: recombinant; tags: N-terminal GST; chain copies: 3; dsDNA, one strand shown
# Sequence of HSF1 (Q00613 whole entry): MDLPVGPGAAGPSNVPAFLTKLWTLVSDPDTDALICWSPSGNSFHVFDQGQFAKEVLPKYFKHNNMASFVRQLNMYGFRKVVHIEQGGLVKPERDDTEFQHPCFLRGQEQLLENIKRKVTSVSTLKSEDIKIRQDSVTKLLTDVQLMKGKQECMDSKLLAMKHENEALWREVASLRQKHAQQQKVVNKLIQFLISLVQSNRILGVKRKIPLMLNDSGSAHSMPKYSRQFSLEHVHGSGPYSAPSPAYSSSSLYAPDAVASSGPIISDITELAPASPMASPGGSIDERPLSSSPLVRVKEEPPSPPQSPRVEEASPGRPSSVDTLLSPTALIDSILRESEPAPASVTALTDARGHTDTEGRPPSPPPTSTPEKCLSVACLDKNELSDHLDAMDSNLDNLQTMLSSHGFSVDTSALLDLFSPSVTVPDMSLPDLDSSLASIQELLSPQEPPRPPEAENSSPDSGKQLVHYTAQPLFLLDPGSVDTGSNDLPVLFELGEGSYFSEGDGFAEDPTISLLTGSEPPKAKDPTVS
# Summary of the method: as §1
# SPIC = molecular target: T2, SPIC (Homo sapiens, UniProt Q8N5J4 1-248); details: protein: recombinant; tags: N-terminal GST; dsDNA, one strand shown
# T2 sequence: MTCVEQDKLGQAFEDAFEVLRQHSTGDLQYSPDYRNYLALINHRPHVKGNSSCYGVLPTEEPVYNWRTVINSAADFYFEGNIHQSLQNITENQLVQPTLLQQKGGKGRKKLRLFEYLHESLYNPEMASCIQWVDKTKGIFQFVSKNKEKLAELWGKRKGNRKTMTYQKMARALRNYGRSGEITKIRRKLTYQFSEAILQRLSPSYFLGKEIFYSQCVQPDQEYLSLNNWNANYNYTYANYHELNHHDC
# Summary of the method: as §1
# ELF4 = ELF4 (Homo sapiens, UniProt Q99607 1-663); details: protein: recombinant; tags: N-terminal GST; dsDNA, one strand shown
# Sequence of ELF4 (Q99607 whole entry): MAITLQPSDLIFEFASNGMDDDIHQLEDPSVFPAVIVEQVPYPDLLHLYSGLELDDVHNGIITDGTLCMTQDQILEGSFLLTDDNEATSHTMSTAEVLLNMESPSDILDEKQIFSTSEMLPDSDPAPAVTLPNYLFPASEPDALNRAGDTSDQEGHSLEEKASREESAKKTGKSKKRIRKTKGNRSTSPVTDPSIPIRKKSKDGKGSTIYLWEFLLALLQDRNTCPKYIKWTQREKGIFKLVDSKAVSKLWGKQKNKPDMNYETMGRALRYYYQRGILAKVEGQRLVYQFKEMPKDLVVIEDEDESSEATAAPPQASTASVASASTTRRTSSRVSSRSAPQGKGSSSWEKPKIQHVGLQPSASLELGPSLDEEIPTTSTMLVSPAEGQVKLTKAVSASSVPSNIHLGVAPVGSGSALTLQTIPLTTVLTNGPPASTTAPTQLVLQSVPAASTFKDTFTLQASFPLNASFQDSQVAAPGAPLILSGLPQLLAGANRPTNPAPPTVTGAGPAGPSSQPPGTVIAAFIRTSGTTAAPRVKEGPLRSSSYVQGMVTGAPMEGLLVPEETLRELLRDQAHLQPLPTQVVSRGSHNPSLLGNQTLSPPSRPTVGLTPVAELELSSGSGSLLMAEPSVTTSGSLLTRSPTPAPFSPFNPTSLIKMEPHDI
# Summary of the method: as §1
# ELK4 = molecular target: T3, ELK4 (Homo sapiens, UniProt P28324-2 1-405); details: protein: recombinant; tags: N-terminal GST; dsDNA, one strand shown
# T3 sequence: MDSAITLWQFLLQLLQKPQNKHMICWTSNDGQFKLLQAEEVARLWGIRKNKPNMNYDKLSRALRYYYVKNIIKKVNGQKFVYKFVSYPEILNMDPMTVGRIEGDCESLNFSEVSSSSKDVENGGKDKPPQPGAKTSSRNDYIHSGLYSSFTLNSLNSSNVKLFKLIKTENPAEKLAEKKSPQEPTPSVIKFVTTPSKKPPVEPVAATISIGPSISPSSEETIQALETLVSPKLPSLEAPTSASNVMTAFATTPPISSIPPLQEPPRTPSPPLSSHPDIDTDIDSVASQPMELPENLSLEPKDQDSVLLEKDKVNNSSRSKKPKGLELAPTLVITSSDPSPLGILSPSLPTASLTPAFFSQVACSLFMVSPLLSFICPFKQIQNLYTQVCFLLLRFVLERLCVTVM
# Summary of the method: as §1
# ETV2 = molecular target: T4, ETV2 (Homo sapiens, UniProt O00321 1-342); details: protein: recombinant; tags: N-terminal GST; dsDNA, one strand shown
# T4 sequence: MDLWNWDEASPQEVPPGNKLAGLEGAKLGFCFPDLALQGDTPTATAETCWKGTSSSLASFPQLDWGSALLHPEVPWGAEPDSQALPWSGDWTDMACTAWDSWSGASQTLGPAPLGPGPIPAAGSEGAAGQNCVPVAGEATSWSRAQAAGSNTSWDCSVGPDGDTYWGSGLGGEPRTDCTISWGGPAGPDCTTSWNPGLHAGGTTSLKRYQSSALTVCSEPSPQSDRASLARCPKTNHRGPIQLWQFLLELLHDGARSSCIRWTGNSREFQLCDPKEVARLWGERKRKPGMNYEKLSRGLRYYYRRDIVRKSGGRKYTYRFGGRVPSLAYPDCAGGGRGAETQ
# Summary of the method: as §1
# ELF3 = molecular target: T5, ELF3 (Homo sapiens, UniProt P78545 1-371); details: protein: recombinant; tags: N-terminal GST; dsDNA, one strand shown
# T5 sequence: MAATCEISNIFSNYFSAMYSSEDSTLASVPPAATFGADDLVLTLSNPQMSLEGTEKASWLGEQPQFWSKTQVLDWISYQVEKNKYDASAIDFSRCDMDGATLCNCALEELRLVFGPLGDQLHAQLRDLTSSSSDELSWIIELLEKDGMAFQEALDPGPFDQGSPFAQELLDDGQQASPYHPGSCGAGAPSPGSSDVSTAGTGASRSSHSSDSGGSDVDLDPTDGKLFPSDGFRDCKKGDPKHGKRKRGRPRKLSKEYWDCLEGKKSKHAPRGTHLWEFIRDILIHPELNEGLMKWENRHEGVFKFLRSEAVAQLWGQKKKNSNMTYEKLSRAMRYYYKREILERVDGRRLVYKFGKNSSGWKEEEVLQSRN
# Summary of the method: as §1
# CRX = CRX (Homo sapiens, UniProt O43186 1-299); details: protein: recombinant; tags: N-terminal GST; dsDNA, one strand shown
# Sequence of CRX (O43186 whole entry): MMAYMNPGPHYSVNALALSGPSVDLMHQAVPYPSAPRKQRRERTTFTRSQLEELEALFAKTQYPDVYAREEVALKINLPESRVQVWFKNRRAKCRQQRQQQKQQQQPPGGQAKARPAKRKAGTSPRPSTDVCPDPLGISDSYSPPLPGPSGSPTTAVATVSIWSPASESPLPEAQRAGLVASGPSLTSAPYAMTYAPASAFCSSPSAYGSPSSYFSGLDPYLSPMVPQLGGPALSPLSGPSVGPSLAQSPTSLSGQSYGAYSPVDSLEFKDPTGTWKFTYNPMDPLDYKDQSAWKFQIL
# Summary of the method: as §1
# ETV1 = ETV1 (Homo sapiens, UniProt P50549 1-477); details: protein: recombinant; tags: N-terminal GST; dsDNA, one strand shown
# Sequence of ETV1 (P50549 whole entry): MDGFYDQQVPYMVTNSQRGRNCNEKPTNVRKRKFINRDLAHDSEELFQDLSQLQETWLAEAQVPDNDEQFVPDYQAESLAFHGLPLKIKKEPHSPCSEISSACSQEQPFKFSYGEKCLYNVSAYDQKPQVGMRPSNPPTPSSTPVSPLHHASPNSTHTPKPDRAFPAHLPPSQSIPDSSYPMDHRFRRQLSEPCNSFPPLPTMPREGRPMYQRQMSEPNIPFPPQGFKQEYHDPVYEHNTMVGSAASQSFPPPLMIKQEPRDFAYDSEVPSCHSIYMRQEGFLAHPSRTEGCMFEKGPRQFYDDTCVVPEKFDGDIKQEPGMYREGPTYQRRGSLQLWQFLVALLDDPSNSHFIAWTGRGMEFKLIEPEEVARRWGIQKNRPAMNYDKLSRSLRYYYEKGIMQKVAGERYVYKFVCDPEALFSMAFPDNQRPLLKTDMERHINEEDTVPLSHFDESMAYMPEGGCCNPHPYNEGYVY
# Summary of the method: as §1
# ERF = molecular target: T6, ERF (Homo sapiens, UniProt P50548 1-548); details: protein: recombinant; tags: N-terminal GST; dsDNA, one strand shown
# T6 sequence: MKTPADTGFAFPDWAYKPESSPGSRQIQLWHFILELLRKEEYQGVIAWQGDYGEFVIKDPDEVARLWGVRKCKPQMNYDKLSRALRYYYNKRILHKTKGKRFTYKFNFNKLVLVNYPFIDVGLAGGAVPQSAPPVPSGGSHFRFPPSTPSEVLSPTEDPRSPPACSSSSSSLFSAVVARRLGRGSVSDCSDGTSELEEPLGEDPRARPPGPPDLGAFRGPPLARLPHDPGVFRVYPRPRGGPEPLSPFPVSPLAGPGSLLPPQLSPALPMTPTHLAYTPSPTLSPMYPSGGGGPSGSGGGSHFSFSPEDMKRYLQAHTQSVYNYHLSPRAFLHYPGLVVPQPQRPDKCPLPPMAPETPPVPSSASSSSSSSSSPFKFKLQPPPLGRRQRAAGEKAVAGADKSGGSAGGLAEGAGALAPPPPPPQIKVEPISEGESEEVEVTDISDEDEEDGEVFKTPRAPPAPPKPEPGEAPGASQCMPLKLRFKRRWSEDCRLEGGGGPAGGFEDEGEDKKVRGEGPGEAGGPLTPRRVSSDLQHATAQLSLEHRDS
# Summary of the method: as §1
# ETV3L = molecular target: T7, ETV3L (Homo sapiens, UniProt Q6ZN32 1-361); details: protein: recombinant; tags: N-terminal GST; dsDNA, one strand shown
# T7 sequence: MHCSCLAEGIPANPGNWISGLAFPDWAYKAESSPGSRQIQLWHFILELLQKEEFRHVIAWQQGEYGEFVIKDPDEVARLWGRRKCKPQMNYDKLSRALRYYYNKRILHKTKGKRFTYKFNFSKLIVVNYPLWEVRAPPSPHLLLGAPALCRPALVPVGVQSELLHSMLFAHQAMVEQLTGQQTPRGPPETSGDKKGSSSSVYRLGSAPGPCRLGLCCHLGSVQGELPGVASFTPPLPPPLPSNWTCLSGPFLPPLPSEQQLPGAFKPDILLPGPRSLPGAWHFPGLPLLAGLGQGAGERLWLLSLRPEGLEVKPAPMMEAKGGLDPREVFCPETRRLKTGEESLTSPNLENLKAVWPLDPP
# Summary of the method: as §1
# ETS2 = molecular target: T8, ETS2 (Homo sapiens, UniProt P15036 1-469); details: protein: recombinant; tags: N-terminal GST; dsDNA, one strand shown
# T8 sequence: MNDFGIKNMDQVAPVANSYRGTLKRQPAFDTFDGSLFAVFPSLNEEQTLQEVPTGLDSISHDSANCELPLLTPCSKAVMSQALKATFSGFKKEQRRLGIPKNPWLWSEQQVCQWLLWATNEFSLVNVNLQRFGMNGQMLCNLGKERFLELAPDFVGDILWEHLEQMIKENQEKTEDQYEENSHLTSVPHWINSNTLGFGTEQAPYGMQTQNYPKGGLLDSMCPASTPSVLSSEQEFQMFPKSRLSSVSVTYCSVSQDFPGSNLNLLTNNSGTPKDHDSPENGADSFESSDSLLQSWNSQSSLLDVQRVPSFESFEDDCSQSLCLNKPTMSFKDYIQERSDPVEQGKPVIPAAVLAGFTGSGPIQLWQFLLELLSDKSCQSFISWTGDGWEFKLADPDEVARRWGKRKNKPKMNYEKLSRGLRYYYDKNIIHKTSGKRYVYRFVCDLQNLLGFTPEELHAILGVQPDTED
# Summary of the method: as §1
# SPDEF = molecular target: T9, SPDEF (Homo sapiens, UniProt O95238 1-335); details: protein: recombinant; tags: N-terminal GST; dsDNA, one strand shown
# T9 sequence: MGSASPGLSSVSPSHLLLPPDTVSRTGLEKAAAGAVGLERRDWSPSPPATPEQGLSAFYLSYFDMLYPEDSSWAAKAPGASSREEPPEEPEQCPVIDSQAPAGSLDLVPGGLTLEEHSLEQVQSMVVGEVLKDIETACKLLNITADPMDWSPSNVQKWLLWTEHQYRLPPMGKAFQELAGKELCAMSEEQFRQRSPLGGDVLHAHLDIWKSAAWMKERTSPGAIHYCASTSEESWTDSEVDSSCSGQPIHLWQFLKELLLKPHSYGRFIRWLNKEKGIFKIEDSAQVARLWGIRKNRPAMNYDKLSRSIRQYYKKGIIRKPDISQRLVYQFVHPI
# Summary of the method: as §1
# ETV7 = molecular target: T10, ETV7 (Homo sapiens, UniProt Q9Y603 1-341); details: protein: recombinant; tags: N-terminal GST; dsDNA, one strand shown
# T10 sequence: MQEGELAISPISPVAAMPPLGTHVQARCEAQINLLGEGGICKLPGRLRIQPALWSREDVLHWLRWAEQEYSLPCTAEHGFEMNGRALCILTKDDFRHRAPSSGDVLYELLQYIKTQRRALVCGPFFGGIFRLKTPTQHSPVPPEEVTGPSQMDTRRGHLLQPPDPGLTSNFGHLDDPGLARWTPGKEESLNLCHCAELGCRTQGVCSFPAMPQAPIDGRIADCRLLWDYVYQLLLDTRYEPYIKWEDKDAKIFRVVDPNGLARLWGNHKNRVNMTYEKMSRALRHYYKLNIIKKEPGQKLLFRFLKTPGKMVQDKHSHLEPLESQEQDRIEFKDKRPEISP
# Summary of the method: as §1
# ELF5 = molecular target: T11, ELF5 (Homo sapiens, UniProt Q9UKW6-2 1-255); details: protein: recombinant; tags: N-terminal GST; dsDNA, one strand shown
# T11 sequence: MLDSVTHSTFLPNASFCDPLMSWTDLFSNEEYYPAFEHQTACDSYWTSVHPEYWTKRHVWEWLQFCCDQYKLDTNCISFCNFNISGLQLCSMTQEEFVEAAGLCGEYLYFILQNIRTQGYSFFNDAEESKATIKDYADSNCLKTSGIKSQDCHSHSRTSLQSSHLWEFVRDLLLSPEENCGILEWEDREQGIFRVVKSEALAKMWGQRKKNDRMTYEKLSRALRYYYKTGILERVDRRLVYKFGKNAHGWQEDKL
# Summary of the method: as §1
# ETV3 = molecular target: T12, ETV3 (Homo sapiens, UniProt P41162-2 1-143); details: protein: recombinant; tags: N-terminal GST; dsDNA, one strand shown
# T12 sequence: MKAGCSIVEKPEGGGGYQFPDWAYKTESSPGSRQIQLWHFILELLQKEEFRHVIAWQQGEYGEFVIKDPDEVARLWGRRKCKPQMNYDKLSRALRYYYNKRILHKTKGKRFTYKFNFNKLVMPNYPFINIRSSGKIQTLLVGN
# Summary of the method: as §1
# ETV6 = ETV6 (Homo sapiens, UniProt P41212 1-452); details: protein: recombinant; tags: N-terminal GST; dsDNA, one strand shown
# Sequence of ETV6 (P41212 whole entry): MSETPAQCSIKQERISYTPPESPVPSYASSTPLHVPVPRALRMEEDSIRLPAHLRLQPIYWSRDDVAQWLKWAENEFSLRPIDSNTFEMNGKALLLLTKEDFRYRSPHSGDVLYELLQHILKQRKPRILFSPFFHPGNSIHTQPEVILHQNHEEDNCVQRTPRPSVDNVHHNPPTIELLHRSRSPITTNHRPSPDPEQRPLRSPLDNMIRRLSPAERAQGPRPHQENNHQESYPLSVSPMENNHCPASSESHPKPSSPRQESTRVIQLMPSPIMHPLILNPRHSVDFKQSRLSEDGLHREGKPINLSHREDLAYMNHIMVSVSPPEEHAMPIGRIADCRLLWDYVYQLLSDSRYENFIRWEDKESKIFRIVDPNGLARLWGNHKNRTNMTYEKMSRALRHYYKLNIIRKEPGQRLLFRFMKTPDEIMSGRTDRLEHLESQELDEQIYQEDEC
# Summary of the method: as §1
sequence,measurement,setting,value
TTCGAA,binding signal,FEV,"1.13 fold enrichment (6-mer frequency, TF over GST control)"
same,binding signal,ETV5,"1.18 fold enrichment (6-mer frequency, TF over GST control)"
same,binding signal,HSF1,"1.93 fold enrichment (6-mer frequency, TF over GST control)"
same,binding signal,SPIC,"1.18 fold enrichment (6-mer frequency, TF over GST control)"
same,binding signal,ELF4,"1.26 fold enrichment (6-mer frequency, TF over GST control)"
same,binding signal,ELK4,"1.2 fold enrichment (6-mer frequency, TF over GST control)"
same,binding signal,ETV2,"1.16 fold enrichment (6-mer frequency, TF over GST control)"
same,binding signal,ELF3,"1.24 fold enrichment (6-mer frequency, TF over GST control)"
same,binding signal,CRX,"1.3 fold enrichment (6-mer frequency, TF over GST control)"
same,binding signal,ETV1,"1.1 fold enrichment (6-mer frequency, TF over GST control)"
same,binding signal,ERF,"1.33 fold enrichment (6-mer frequency, TF over GST control)"
same,binding signal,ETV3L,"1.25 fold enrichment (6-mer frequency, TF over GST control)"
same,binding signal,ETS2,"1.24 fold enrichment (6-mer frequency, TF over GST control)"
same,binding signal,SPDEF,"1.17 fold enrichment (6-mer frequency, TF over GST control)"
same,binding signal,ETV7,"1.26 fold enrichment (6-mer frequency, TF over GST control)"
same,binding signal,ELF5,"1.14 fold enrichment (6-mer frequency, TF over GST control)"
same,binding signal,ETV3,"1.03 fold enrichment (6-mer frequency, TF over GST control)"
same,binding signal,ETV6,"1.15 fold enrichment (6-mer frequency, TF over GST control)"
